Among the data in PubChem BioAssay AID2314 (National Center for Advancing Translational Sciences (NCATS), 2010) are max response values, retold here.

Among all 300,000 compounds or so, about 37,000 (12%) were called active. Cut-off read from the data, not from the text of the source: active = max response mostly above about 13% (no sharp cut-off); inactive = mostly below about 14%. This excerpt belongs to a sample that is enriched for actives.

A short description of this experiment: Cycloheximide Counterscreen for Small Molecule Inhibitors of Shiga Toxin. Note: read at 38.3 µM for the half of the compounds with a filed dose; 0% is about no effect. To be noted: cell reporter, cycloheximide protein synthesis inhibition counterscreen; hits give high values. (The purpose of a counterscreen is to sort out artefacts and off-target activity.)
Regarding `N/C(=N\OC(=O)N1c2ccccc2Sc2ccccc21)c1ccc(Br)cc1`, the max response is -1.54% (inactive).
As for `COc1ccc(C)cc1NC(=O)CNCc1cccs1`, the max response is 8.07% (inactive).
As to `Cc1cc(C)nc(N/N=C/c2c(C)oc3ccccc23)n1`, the max response is 1.89% (inactive).
In the case of `CCc1ccc(/C=N/NC(=O)c2nnn(-c3nonc3N)c2CN2CCc3ccccc32)cc1` it was 1.36% (inactive); in that of `CCn1c(C)cc(=O)cc1-c1ccc(Cl)cc1`, -3.63% (inactive); in that of `COc1ccc(S(=O)(=O)N/N=C\c2ccc(OC)c(COc3ccc(C)cc3[N+](=O)[O-])c2)cc1`, -1.1% (inactive).
Regarding `Cc1cc(CO)nn1-c1ccc([N+](=O)[O-])cc1`, the max response is -1.2% (inactive).
`O=C(COc1ccc(S(=O)(=O)N2CCOCC2)cc1Cl)N1CCOCC1`: the max response is -5.7% (inactive).
In the case of `COc1ccc(C(=O)CCC(=O)Nc2ccc(Cl)cc2)cc1`, the max response is 0.287% (inactive).
Regarding `S=C(NCCc1ccccc1)NCC1CCCO1` (stereo not drawn), the max response is 29.4% (active).
With `Cc1ccc(C(=O)Nc2nnc(C3=COCCO3)o2)cc1C`, the max response is 14.8% (active).
As for `O=C(Nc1ccccc1)O/N=C1/CCCc2occc21`, the max response was 19.6% (active).
Consider `Oc1ccc(Cl)cc1C1C=C(c2ccc3c(c2)OCO3)NC(c2c(F)cccc2Cl)N1` (stereo not drawn), for which the max response was 59.8% (active).
Under `CSc1ncc(C(=O)Nc2ccc(C)cc2C)c(C)n1` stands 2.97% (inactive); under `CCOC(=O)C1(Cc2cccc(OC)c2)CCN(Cc2csc(C(C)=O)c2)CC1`, -2.31% (inactive).
For the compound `Cc1ccc(N(Cc2ccc(C(=O)Nc3ccccc3C(=O)NCc3ccco3)cc2)S(C)(=O)=O)cc1C`, the max response is -1.16% (inactive).
In the case of `O=C(COc1ccc(Cl)cc1)NC(=S)Nc1ccccc1N1CCOCC1`, the max response was 1.2% (inactive).
Under `Cc1ccc(/C=C/C(=O)Nc2ccc([N+](=O)[O-])c(NC(=O)/C=C/c3ccc(C)o3)c2)o1` stands -2.46% (inactive); under `CCN(CC)CCN1C(=O)C(=O)/C(=C(/O)c2ccc(OC)c(OC)c2)C1c1ccccn1` (stereo not drawn), 17.9% (active).
Consider `COc1ccc(S(=O)(=O)N(C)CC(=O)N2CCCC2)cc1`, for which the max response is -3.08% (inactive).
Turning to `CC(C)C(C)NC(=O)COc1nc2ccccc2nc1N(C)C1CCCCC1` (stereo not drawn), the max response is -4.63% (inactive).
In the case of `CCc1nn(CC(=O)N2CCN(CC)CC2)c(=O)c2cccn12` it was -0.288% (inactive); in that of `Cc1ccc(S(=O)(=O)NCCCn2ccnc2)cc1C(=O)NC(C)C`, -2.94% (inactive); in that of `COc1ccc(-c2ccc(C3C4C=CCCC4(C)C(=O)N3Cc3ccccc3)c(F)c2)cc1OC` (stereo not drawn), 12.4% (inactive).
As for `O=C(Nc1cccnc1)c1cc2cc(Br)ccc2oc1=O`, the max response was -1.47% (inactive).
Regarding `COCCn1c(=S)[nH]c2cc(C(=O)NCCc3ccc(OC)c(OC)c3)ccc2c1=O`, the max response was -1.71% (inactive).
Turning to `COc1ccccc1N1CCN(S(=O)(=O)c2ccc(Cl)cc2)CC1`, the max response is -4.44% (inactive).
As for `C[C@@H](NC(=O)OC(C)(C)C)c1nnc(S(=O)(=O)Cc2ccccc2)o1`, the max response is 15.5% (active).
In the case of `COc1ccc(S(=O)(=O)n2cnc3ccccc32)c(C)c1` it was 8.08% (inactive); in that of `Cc1cccc(NC(=O)C2CCN(S(=O)(=O)c3cccc4cccnc34)CC2)c1`, -2.32% (inactive); in that of `Cc1ccc(C(=O)COc2cccc(NC(=O)c3ccco3)c2)cc1`, 4.03% (inactive).
`O=C(c1ccco1)N1CCN(c2cccc(Cl)c2)CC1`: the max response is 23.2% (active).
Turning to `Brc1ccccc1CN1CCC(Cc2ccccc2)CC1`, the max response was -0.443% (inactive).
On to `Cc1cccc(N2CCN(C(=O)c3cccc(N4C(=O)C5C6C=CC(C6)C5C4=O)c3)CC2)c1C` (stereo not drawn), for which the max response was -6.3% (inactive).
In the case of `COc1cccc(Nc2ncccc2C(=O)O)c1`, the max response is 48% (active).
In the case of `Cc1ccc(NC(=S)NC2CCCC2)cc1` it was 26.6% (active); in that of `CC1(c2cccc([N+](=O)[O-])c2)CC(C)(C)N(C(=O)c2ccccc2)c2ccccc21` (stereo not drawn), 4.81% (inactive).
With `CC(C)(C)NC(=O)Cn1nnc(-c2ccccc2Cl)n1`, the max response was 53.5% (active).
For the compound `O=C(NCCc1ccc2c(c1)OCCO2)c1cc2ccccc2o1`, the max response is 8.84% (inactive).
`NC(=O)c1c(NC(=O)CSc2nnc(-c3ccco3)n2N)sc2c1CCCC2`: the max response is 5.01% (inactive).
In the case of `O=C1CSc2ccc(S(=O)(=O)NCc3ccccc3)cc2N1` it was 7.11% (inactive); in that of `O=C1/C(=C\c2cccnc2)CN(Cc2ccccc2)C/C1=C\c1cccnc1`, 7.45% (inactive); in that of `CC(C)[C@@H](NC(=O)OC(C)(C)C)C(=O)NCC1CCC(C(=O)N[C@@H](Cc2ccccc2)C(=O)O)CC1` (stereo partly drawn), -1.77% (inactive).
For `COc1ccc(-c2ccc(CCC(=O)O)n2NC(=O)c2ccc(C(C)(C)C)cc2)cc1`, the max response was 15.2% (inactive).
As to `O=C1N=C(N2CCc3ccccc3C2)S/C1=C\c1ccc(O)cc1`, the max response is 10.4% (inactive).
Under `CCCC(=O)Nc1nc2ccc(NC(=O)c3cccnc3)cc2s1` stands 9.53% (inactive); under `COc1ccccc1CNC(=O)C1CCN(S(=O)(=O)c2ccc3c(c2)CC(C)N3C(=O)C2CC2)CC1` (stereo not drawn), 1.43% (inactive); under `COc1ccc(OC)c(C(O)c2nc3ccccc3n2C)c1` (stereo not drawn), -2.03% (inactive).
Consider `Cc1c(S(=O)(=O)NC(C)c2ccccc2)c(=O)n(C)c(=O)n1C` (stereo not drawn), for which the max response is 1.11% (inactive).
As for `CCCc1ccc(OCc2ccc(C(=O)N/N=C/c3cccc([N+](=O)[O-])c3)o2)c(OC)c1`, the max response is -2.18% (inactive).
Consider `COc1ccccc1-c1cnn2c(N3CCOCC3)cc(C)nc12`, for which the max response is 52% (active).
Turning to `CN(CCc1ccccn1)C(=O)c1ccc(OC2CCN(CCc3ccccc3)CC2)cc1`, the max response was 17% (active).
For the compound `CCOc1ccc(NCCC(=O)c2ccc3c(c2)OCO3)cc1`, the max response is 14.4% (active).
Under `COc1ccc(CCNS(=O)(=O)c2cn(C)nc2C)cc1` stands -0.628% (inactive); under `COc1ccc(NC(=O)N2CCCC2C(=O)NCc2ccccc2Cl)cc1` (stereo not drawn), -3.43% (inactive).
Consider `C=CCN(C(=O)Nc1ccc2oc(C)nc2c1)c1ccccc1`, for which the max response was 44.6% (active).
Turning to `O=S(=O)(Nc1ccccn1)c1cccc(S(=O)(=O)c2ccc(Cl)cc2)c1`, the max response was 1.04% (inactive).
Take `CC1(C)NC(=O)N(CCCCSc2ccc(Cl)cc2)C1=O`: the max response is 6.3% (inactive).
For the compound `Cc1ccc(C(=O)N(CN2CCCC2=O)c2ccc(F)cc2)cc1`, the max response was 11.4% (active).
As to `Cc1ccc(-c2nc(CS(=O)(=O)CC(=O)NCc3ccc4c(c3)OCO4)c(C)o2)cc1`, the max response was -6.73% (inactive).
As to `NC(=O)c1oc2ccccc2c1NC(=O)Cc1ccccc1`, the max response was -2.17% (inactive).
As to `Cc1ccsc1/C=N/NC(=O)Cc1cc(=O)[nH][nH]1`, the max response is 4.08% (inactive).
For `O=S1(=O)CCO[C@H]2Cc3ccccc3[C@H]2N1Cc1ccccc1`, the max response was -1.34% (inactive).
As to `Cc1cccc(NC(=O)C2CCCN(C(=O)Nc3ccc(F)cc3)C2)c1C` (stereo not drawn), the max response is -3.65% (inactive).
Consider `Cc1ccc(/C=N/NC(=O)c2sccc2OCc2ccc(F)cc2)cc1`, for which the max response is 16.2% (active).
Turning to `COc1cccc(CN(C)CC(O)COC(c2ccccc2)c2ccccc2C)c1` (stereo not drawn), the max response was -4.62% (inactive).
With `Cc1cc(C(=O)NNS(=O)(=O)c2ccccc2C(F)(F)F)nn1C(C)(C)C`, the max response was 7.74% (inactive).
Turning to `Cc1ccc(NC(=O)COc2ccc(/C=C3/NC(=O)NC3=O)cc2)cc1`, the max response is -1.82% (inactive).
